Consider 5 molecules from PubChem BioAssay (NCATS).

Results filed as inconclusive are left out. Where a call stands in place of a potency, no number is given. The source made the active and inactive calls. Calls come from the whole dose curve; as a rule, active = well fitted cell-killing curve with a large enough effect; inconclusive = small, poorly fitted or top-dose-only effect, or effect the other way; inactive = no such curve, though single readings can be large or run the other way.

This assay in a line: qHTS assay to identify small molecule inhibitors of chordoma cells - UCH-1 (AID 1259355). Note: nearly all actives have a fitted effect of over 55% in size. The note with it: UCH-1 chordoma viability, CellTiter-Glo, 48 h, combination; series mostly up to 46.1 µM. In a few lines: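 Seed 800 cells per well; incubate overnight at 37 C, 5% CO2. Add test compounds (15 concentrations), then the auranofin–topoisomerase-agent combination. Incubate 48hr, add CellTiter-Glo, wait 30min, read luminescence.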
In general terms: qHTS replaces the single test concentration by a dilution series.
As to `ClC1=C(Cl)[C@]2(Cl)[C@@H]3[C@H]4C[C@H]([C@@H]5O[C@H]45)[C@@H]3[C@@]1(Cl)C2(Cl)Cl`, the Potency result is “inactive”.

Turning to `COCC(C)N(C(=O)CCl)c1c(C)csc1C` (stereo not given), the Potency result is “inactive”.

Regarding `CCCC(C)C1(CC)C(=O)NC(=O)NC1=O` (stereo not given), the Potency entry is “inactive”.

Turning to `CC(C)(C)c1cc(O)ccc1O`, the Potency entry was “inactive”.

For `C[C@@H](CO)NC(=O)[C@@H]1C=C2c3cccc4[nH]cc(c34)C[C@H]2N(C)C1`, the Potency entry is “inactive”.
